Compounds without any hit were thinned out: in the full panel of roughly 83,000, 20% have a hit.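 Percent growth is the endpoint: 0 to 100 indicates growth inhibition (40 means 60% inhibition), 0 means no net growth, and negative values indicate cell death.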 Values without a mark were called inactive. Activity calls are given as the source filed them. Rule for the calls: active = growth percent below 10; inactive = the rest.

Test systems include HCT-15 colon; HT29 colon; SNB-75 CNS; SNB-19 CNS; U251 CNS; PC-3 prostate; SK-MEL-5 melanoma; UACC-62 melanoma; LOX IMVI melanoma; SK-MEL-28 melanoma.
Holding throughout (test): NCI-60 one-dose screen, 48 h (100 = growth as untreated, 0 = no growth, -100 = all killed)
Holding throughout (details): 10 µM unless noted

For the molecule `C=C1C(=O)O[C@H]2[C@H]1CC/C(COC(=O)c1ccc(Cl)nc1)=C\CC[C@@]1(C)O[C@@H]21`, the growth is -14.6% (active) in the experiment with HCT-15 colon; -6.31% (active) with HT29 colon; 74.9% with SNB-75 CNS; 56% in the experiment on SNB-19 CNS; 44.1% in the experiment on U251 CNS; 53.2% in the experiment on PC-3 prostate. Besides, the growth in the experiment on SK-MEL-5 melanoma is 44.8%; with UACC-62 melanoma, -25.6% (active); in the experiment with LOX IMVI melanoma it was -79.3% (active); in the experiment with SK-MEL-28 melanoma it was 1.37% (active).

As to `CCN(CC)CCNc1ccc([N+](=O)[O-])c2sc3cc(Cl)ccc3c(=O)c12`, the growth in the experiment on HCT-15 colon is 48.5%; in the experiment with HT29 colon, 34.7%; in the experiment with SNB-75 CNS, 1.48% (active); in the experiment with SNB-19 CNS it was 42.2%; in the experiment on U251 CNS, 40.4%; with PC-3 prostate it was 48.5%. Further, the growth in the experiment with SK-MEL-5 melanoma was 61.7%; with UACC-62 melanoma, 30.9%; with LOX IMVI melanoma it was 19.1%; with SK-MEL-28 melanoma it was -47.5% (active).

For `COc1cc(C(=O)NNC(=O)c2ccccc2O)cc(OC)c1OC`, the growth in the experiment on HCT-15 colon was 105%; in the experiment with HT29 colon, 80.6%; with SNB-75 CNS, 79.2%; in the experiment with SNB-19 CNS, 93.3%; with U251 CNS it was 91.6%; in the experiment with PC-3 prostate it was 70.9%. Besides, the growth in the experiment with SK-MEL-5 melanoma is 86.9%; in the experiment on UACC-62 melanoma it was 81.3%; in the experiment on LOX IMVI melanoma, 102%; in the experiment on SK-MEL-28 melanoma, 109%.

For the molecule `C/C(=N/NC(=O)Cn1c2ccccc2c2ccncc21)c1cccs1`, the growth is 99.8% in the experiment with HCT-15 colon; 89.5% in the experiment on HT29 colon; 104% in the experiment with SNB-75 CNS; 94.9% with SNB-19 CNS; 97.5% in the experiment on U251 CNS; 99.2% in the experiment on PC-3 prostate. Further, the growth in the experiment with SK-MEL-5 melanoma was 99.4%; in the experiment with UACC-62 melanoma, 95.8%; in the experiment on LOX IMVI melanoma it was 104%; in the experiment with SK-MEL-28 melanoma it was 108%.

As for `COc1ccc(C(=O)NC(=O)Nc2ccc3c(c2)NC(=O)/C3=C\c2[nH]c(C)c(C(=O)O)c2C)c(F)c1`, the growth in the experiment on HCT-15 colon is 47.8%; in the experiment on HT29 colon it was 16.5%; in the experiment with SNB-75 CNS, 30.4%; in the experiment on SNB-19 CNS, 79.3%; in the experiment on U251 CNS it was 32.1%; in the experiment on PC-3 prostate, 40.2%. Also, the growth was 28.2% in the experiment on SK-MEL-5 melanoma, 38.3% in the experiment on UACC-62 melanoma, 52.4% with LOX IMVI melanoma and 57.9% in the experiment with SK-MEL-28 melanoma.

Turning to `O=C1CN(CCN2CC(=O)NC(=O)C2)CC(=O)N1`, the growth was 114% in the experiment with HCT-15 colon; 110% with HT29 colon; 76.1% in the experiment with SNB-75 CNS; 99% in the experiment on SNB-19 CNS; 100% with U251 CNS; 89.8% in the experiment on PC-3 prostate. Moreover, the growth was 87% in the experiment on SK-MEL-5 melanoma, 86.5% in the experiment on UACC-62 melanoma, 93.7% with LOX IMVI melanoma and 121% with SK-MEL-28 melanoma.

`COc1cc2ncnc(Oc3ccc(NC(=O)Nc4ccc(C5(C#N)CCCC5)cc4)c4ccccc34)c2cc1OC`: the growth with HCT-15 colon is 74.5%; in the experiment on HT29 colon, 35%; in the experiment with SNB-75 CNS, 36.1%; in the experiment with SNB-19 CNS, 36.7%; with U251 CNS it was -49.3% (active); with PC-3 prostate, 56.8%. The growth in the experiment on SK-MEL-5 melanoma was 50.2%; in the experiment on UACC-62 melanoma it was 40%; in the experiment with LOX IMVI melanoma, 47.7%; with SK-MEL-28 melanoma, 64.1%.

As for `CC(=O)CC/C=C(\C)[C@H](O)[C@H](C)C(=O)O[C@H]1C[C@H](C)C=C2C=C[C@@]3(C)O[C@@H](O)CC(=O)[C@]3(C)[C@H]21`, the growth with HCT-15 colon is 0.209% (active); in the experiment on HT29 colon, -33.8% (active); in the experiment with SNB-75 CNS, -85.3% (active); in the experiment on SNB-19 CNS it was -12.3% (active); with U251 CNS, -25.9% (active); in the experiment with PC-3 prostate, -31.2% (active). In addition, the growth in the experiment on SK-MEL-5 melanoma is -91.7% (active); in the experiment on UACC-62 melanoma it was -56.6% (active); in the experiment with LOX IMVI melanoma, -55.1% (active); in the experiment on SK-MEL-28 melanoma, -40.7% (active).

For `C=C1C(=O)O[C@H]2[C@H]1CC/C(CNC(=O)/C1=C/CC[C@@]3(C)O[C@H]3[C@H]3OC(=O)C(=C)[C@@H]3CC1)=C\CC[C@@]1(C)O[C@@H]21`, the growth in the experiment with HCT-15 colon was 93.7%; in the experiment with HT29 colon, 95.4%; in the experiment with SNB-75 CNS it was 86.3%; with SNB-19 CNS, 97.6%; in the experiment on U251 CNS, 94.2%; in the experiment with PC-3 prostate, 99%. In addition, the growth is 97.2% in the experiment with SK-MEL-5 melanoma, 85.1% with UACC-62 melanoma, 88.2% in the experiment with LOX IMVI melanoma and 96.2% in the experiment with SK-MEL-28 melanoma.

Regarding `OC(COc1ccccc1Cl)CN1CCN(c2ccc(Cl)cc2)CC1` (stereo not given), the growth with HCT-15 colon is 90.5%; in the experiment on HT29 colon, 113%; in the experiment with SNB-75 CNS, 83.3%; in the experiment on SNB-19 CNS it was 111%; in the experiment with U251 CNS, 99.5%; in the experiment with PC-3 prostate, 85.1%. Besides, the growth was 104% in the experiment on SK-MEL-5 melanoma, 95.9% in the experiment on UACC-62 melanoma, 104% with LOX IMVI melanoma and 103% in the experiment with SK-MEL-28 melanoma.

As for `COc1ccc2c(c1)OC(N(C(C)=O)C(C)=O)=C(C#N)C2c1ccc(F)cc1` (stereo not given), the growth in the experiment with HCT-15 colon was 24.9%; with HT29 colon, 8.69% (active); in the experiment with SNB-75 CNS, 8.71% (active); with SNB-19 CNS, 28.6%; in the experiment on U251 CNS, 30.8%; in the experiment with PC-3 prostate, 21.9%. In addition, the growth in the experiment on SK-MEL-5 melanoma was 18.9%; with UACC-62 melanoma, 34.5%; with LOX IMVI melanoma, 47.7%; in the experiment with SK-MEL-28 melanoma, 64.4%.

For `CCn1c(SCC(=O)c2ccc(Br)cc2)nnc1-c1cc2c([nH]c3ccccc32)c(-c2cccc(O)c2)n1`, the growth is 56.2% with HCT-15 colon; 91.6% in the experiment on HT29 colon; 60.9% with SNB-75 CNS; 98.9% with SNB-19 CNS; 58.5% with U251 CNS; 68.6% in the experiment on PC-3 prostate. The growth in the experiment with SK-MEL-5 melanoma was 52.7%; in the experiment on UACC-62 melanoma it was 89.6%; in the experiment with LOX IMVI melanoma, 48.2%; in the experiment on SK-MEL-28 melanoma, 73.7%.

Consider `COc1ccc(C2CC(c3cc(Cl)c(C)cc3OC)=NN2c2ccc(S(N)(=O)=O)cc2)cc1OC` (stereo not given), for which the growth with HCT-15 colon is 75.9%; with HT29 colon it was 78.7%; in the experiment with SNB-75 CNS, 83.6%; in the experiment on SNB-19 CNS, 101%; in the experiment with U251 CNS it was 78.4%; in the experiment on PC-3 prostate it was 52.3%. The growth with SK-MEL-5 melanoma was 84.6%; in the experiment on UACC-62 melanoma it was 65.1%; with LOX IMVI melanoma, 77.9%; in the experiment on SK-MEL-28 melanoma, 108%.

These data come from PubChem BioAssay (NCI).
